In PubChem BioAssay (Tox21) one finds Potency and outcome data, which are given here for nine molecules.

Records with an inconclusive call do not appear. Calls of active or inactive are those of the source. Unless noted, the call rests on the fitted dose curve; in most records, active means well fitted curve in the direction sought with a large enough effect in the repeat runs; inconclusive means weak or mixed curves; inactive means no such curve, though single readings can be large; an effect the other way counts as inactive or inconclusive.

For experiment [1], the target named is Estrogen receptor beta (Homo sapiens) (UniProt Q92731). The experiment can be described thus: qHTS assay to identify small molecule agonists of the estrogen receptor beta (ER-beta) signaling pathway (AID 1259377; active means well fitted activation curve with a large enough effect in the signal ratio in the repeat runs, not every such curve was filed as active; the % refers to the signal ratio). In short, it runs like this:
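Read-out: beta-lactamase FRET fluorescence. Cell line: ER-beta-UAS-bla HEK293T in 2% charcoal-stripped FBS. Exposure: 16 hr at 37C. Substrate step: 2 h at room temperature.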
A general note: In qHTS, concentration-response curves come from the screen itself.

Experiment [2] shares this target. In words: qHTS assay to identify small molecule antagonists of the estrogen receptor beta (ER-beta) signaling pathway (AID 1259378; active means well fitted inhibition curve with a large enough effect in the signal ratio in the repeat runs, not every such curve was filed as active; the % refers to the signal ratio). Put shortly:
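Antagonist mode: compounds added to beta-lactamase reporter HEK293T ER-beta-UAS cells stimulated with E2 (1nM final), 16 hr at 37C. LiveBLAzer B/G FRET substrate, 2 hours room temperature, fluorescence read-out.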

Experiment [3] can be described thus: qHTS assay to identify small molecule agonists of the androgen receptor (AR) signaling pathway in the presence of an antagonist - cell viability counter screen (AID 1259379).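 Further: MDA-kb2 human breast cancer cells carrying an MMTV luciferase reporter; series mostly up to about 92 µM; nearly all actives have a fitted effect of over 25% in size.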 In short, it runs like this: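 In MDA-kb2 cells (human breast carcinoma, MMTV-luciferase), compounds at 15 concentrations plus 3.0uM nilutamide; 16 hr, 37C, 0% CO2; CellTiter-Fluor fluorescence read for viability.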

A short description of experiment [4]: qHTS assay to identify small molecule antagonists of the estrogen receptor beta (ER-beta) signaling pathway - cell viability counter screen (AID 1259382).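 Further: HEK293T cells carrying ER-beta-UAS-bla reporter stimulated with estradiol; series mostly up to about 92 µM; nearly all actives have a fitted effect of over 55% in size.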 In short, it runs like this: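 Tox21 10K library tested in qHTS format on ER-beta-bla HEK293T cells stimulated with 1nM E2; 16 hr treatment at 37C. Same-well CellTiter-Glo luminescence served as the cell viability measure.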

In experiment [5] the target is Estrogen receptor (Homo sapiens) (UniProt P03372). In words: qHTS assay to identify small molecule agonists of the estrogen receptor alpha (ER-alpha) signaling pathway in the presence of an antagonist (AID 1259383; calls by dose curve; further: top concentration of the series differs between compounds; nearly all actives have a fitted effect of over 15% in size). Put shortly:
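In VM7Luc4E2 cells, 4,000 per well, compounds at 15 concentrations were co-incubated 22hr at 37C with 10.0nM final ICI-182,780. Luminescence from the stably transfected 4×ERE-luciferase reporter was recorded 30min after ONE-Glo addition.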

Experiment [6] can be described thus: qHTS assay to identify small molecule agonists of the estrogen receptor alpha (ER-alpha) signaling pathway in the presence of an antagonist - cell viability counter screen (AID 1259386).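 Further: series mostly up to about 92 µM; cells exposed to compounds for 22 h at 37 °C before the viability read; nearly all actives have a fitted effect of over 30% in size.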 In short, it runs like this: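 Fluorescent CellTiter-Fluor viability signal from VM7Luc4E2 cells, with the reagent added during the final hour of a 22hr compound exposure at 37C in the presence of 10.0nM ICI-182,780.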

Experiment [7] deals with Progesterone receptor (Homo sapiens) (UniProt P06401). In words: qHTS assay to identify small molecule agonists of the progesterone receptor (PR) signaling pathway (AID 1346784; calls by dose curve; further: nearly all actives have a fitted effect of over 30% in size). In short, it runs like this: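 Compounds were tested for PR agonism in HEK 293T cells bearing a beta-lactamase gene under UAS control. Treatment lasted 16 hr at 37C; signal came from fluorescence of a FRET substrate.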
Sequence of Progesterone receptor (Homo sapiens) (P06401 whole entry, looked up): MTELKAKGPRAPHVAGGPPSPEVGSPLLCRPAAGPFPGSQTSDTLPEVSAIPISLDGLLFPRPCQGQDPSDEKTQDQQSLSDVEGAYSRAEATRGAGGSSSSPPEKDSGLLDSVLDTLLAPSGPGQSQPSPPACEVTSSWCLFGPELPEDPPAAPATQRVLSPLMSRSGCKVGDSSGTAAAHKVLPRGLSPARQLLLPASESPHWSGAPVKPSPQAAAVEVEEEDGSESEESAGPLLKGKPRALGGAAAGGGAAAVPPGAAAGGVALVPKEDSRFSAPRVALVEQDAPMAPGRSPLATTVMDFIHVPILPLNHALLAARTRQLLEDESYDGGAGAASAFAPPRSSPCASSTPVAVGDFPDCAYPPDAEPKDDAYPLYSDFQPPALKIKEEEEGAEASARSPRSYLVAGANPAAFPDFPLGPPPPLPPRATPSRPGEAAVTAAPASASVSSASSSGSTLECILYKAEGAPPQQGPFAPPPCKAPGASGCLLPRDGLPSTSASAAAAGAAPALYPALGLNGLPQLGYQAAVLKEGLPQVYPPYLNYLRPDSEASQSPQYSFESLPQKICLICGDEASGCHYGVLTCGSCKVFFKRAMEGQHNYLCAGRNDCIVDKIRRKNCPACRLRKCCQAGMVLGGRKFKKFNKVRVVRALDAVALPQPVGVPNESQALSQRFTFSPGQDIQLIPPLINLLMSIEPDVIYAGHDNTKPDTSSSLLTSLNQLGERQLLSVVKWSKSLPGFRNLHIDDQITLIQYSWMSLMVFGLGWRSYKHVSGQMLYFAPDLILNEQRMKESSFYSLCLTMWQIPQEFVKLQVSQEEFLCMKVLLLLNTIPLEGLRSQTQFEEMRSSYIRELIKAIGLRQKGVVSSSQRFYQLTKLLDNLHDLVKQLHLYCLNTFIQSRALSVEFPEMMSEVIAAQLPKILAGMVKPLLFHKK

Experiment [8] has the same target. In words: qHTS assay to identify small molecule antagonists of the progesterone receptor (PR) signaling pathway (AID 1346795; active means well fitted inhibition curve with a large enough effect in the signal ratio in the repeat runs, not every such curve was filed as active; the % refers to the signal ratio; further: potency means the concentration at half of the fitted maximal effect). In short, it runs like this: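 In HEK293T cells bearing the PR-UAS-bla reporter, compound effects on promegestone-driven (1 nM) beta-lactamase expression are assessed after 16 hr using a fluorescent FRET substrate incubated 2 hr at room temperature.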

The nature of experiment [9]: qHTS assay to identify small molecule antagonists of the progesterone receptor (PR) signaling pathway - cell viability counter screen (AID 1346798). Further: series mostly up to about 92 µM; nearly all actives have a fitted effect of over 50% in size. In short, it runs like this:
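Following a 4 hr attachment, PR-UAS-bla HEK293T cells in charcoal-stripped FBS medium were exposed to compounds with R5020 for 16 hr; CellTiter-Glo was added and luminescence read after 30 min at room temperature.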

Experiment [10] in a line: qHTS assay to identify small molecule antagonists of the TGF-beta/Smad signaling pathway - cell viability counter screen (AID 1346824). Further: nearly all actives have a fitted effect of over 50% in size. Put shortly: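 Cytotoxicity counter-screen run in the same wells as the beta-lactamase Smad reporter read: CellTiter-Glo luminescence after 30 min at room temperature. HEK 293T SBE-bla cells had 5 hr compound exposure at 37 C with TGF-beta1 (0.25 ng/mL stock).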

Experiment [11] is described as follows: qHTS assay to identify small molecule agonists of the TGF-beta/Smad signaling pathway - cell viability counter screen (AID 1346829). Further: top concentration of the series differs between compounds; nearly all actives have a fitted effect of over 45% in size. Put shortly:
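Cytotoxicity counter screen: CellTiter-Glo luminescence (30 min, room temperature) measured in the SBE-bla HEK 293T reporter wells after 5 hr compound treatment at 37 C and the 2 hr substrate step.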

Experiment [12] addresses Thyrotropin-releasing hormone receptor (Homo sapiens) (UniProt P34981). The experiment can be described thus: qHTS assay to identify small molecule antagonists of the thyrotropin-releasing hormone receptor (TRHR) signaling pathway (AID 1346877; active means well fitted inhibition curve with a large enough effect in the repeat runs, not every such curve was filed as active; further: series mostly up to about 51 µM). Put shortly:
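In this cell-based calcium flux format, HEK293 cells expressing TRHR received test compound for 5 min before the agonist TRH (1 nM final). Dye loading lasted 2 h at 37 °C.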

The target is the same in experiment [13]. The experiment can be described thus: qHTS assay to identify small molecule agonists of the thyrotropin-releasing hormone receptor (TRHR) signaling pathway (AID 1346891; calls by dose curve; further: series mostly up to about 58 µM). Put shortly: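 Screening of agonists relied on calcium signalling in HEK293 cells expressing human TRHR: dye loading 2 h at 37 °C preceded compound addition and a 3-min fluorescence time course.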

Experiment [14] in a line: qHTS assay to identify small molecule agonists of the estrogen receptor beta (ER-beta) signaling pathway - cell viability counter screen (AID 1259380). Further: nearly all actives have a fitted effect of over 30% in size. Further: potency means the concentration at half of the fitted maximal effect. Put shortly:
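Viability of ER-beta-UAS-bla HEK293T cells was determined by CellTiter-Glo luminescence following 16 hr treatment with test compounds at 37C.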

Experiment [15] in a line: qHTS assay to identify small molecule agonists or antagonists of the thyroid stimulating hormone receptor (TSHR) signaling pathway - wild type cell line counter screen (AID 1259384; calls by dose curve). Put shortly: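 Counter screen in untransfected Hek293: compounds (15-point titration, triplicate) plus phosphodiesterase inhibitor Ro20-1724 added after 18 h plating; 30 min RT. Intracellular cAMP via competitive d2/cryptate immunoassay, 1 h incubation.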

In experiment [16] the target is Thyrotropin receptor (Homo sapiens) (UniProt P16473). The experiment can be described thus: qHTS assay to identify small molecule antagonists of the thyroid stimulating hormone receptor (TSHR) signaling pathway (AID 1259385; calls by dose curve; further: nearly all actives have a fitted effect of over 20% in size). In short, it runs like this: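 Antagonist mode: compound-treated TSHR-expressing HEK293 cells were stimulated with 1.5 ng/mL TSH (final) in presence of Ro20-1724 for 30 min at RT. HTRF cAMP detection after 1 h; each compound tested at 15 concentrations, triplicate.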
Sequence of Thyrotropin receptor (Homo sapiens) (P16473 whole entry, looked up): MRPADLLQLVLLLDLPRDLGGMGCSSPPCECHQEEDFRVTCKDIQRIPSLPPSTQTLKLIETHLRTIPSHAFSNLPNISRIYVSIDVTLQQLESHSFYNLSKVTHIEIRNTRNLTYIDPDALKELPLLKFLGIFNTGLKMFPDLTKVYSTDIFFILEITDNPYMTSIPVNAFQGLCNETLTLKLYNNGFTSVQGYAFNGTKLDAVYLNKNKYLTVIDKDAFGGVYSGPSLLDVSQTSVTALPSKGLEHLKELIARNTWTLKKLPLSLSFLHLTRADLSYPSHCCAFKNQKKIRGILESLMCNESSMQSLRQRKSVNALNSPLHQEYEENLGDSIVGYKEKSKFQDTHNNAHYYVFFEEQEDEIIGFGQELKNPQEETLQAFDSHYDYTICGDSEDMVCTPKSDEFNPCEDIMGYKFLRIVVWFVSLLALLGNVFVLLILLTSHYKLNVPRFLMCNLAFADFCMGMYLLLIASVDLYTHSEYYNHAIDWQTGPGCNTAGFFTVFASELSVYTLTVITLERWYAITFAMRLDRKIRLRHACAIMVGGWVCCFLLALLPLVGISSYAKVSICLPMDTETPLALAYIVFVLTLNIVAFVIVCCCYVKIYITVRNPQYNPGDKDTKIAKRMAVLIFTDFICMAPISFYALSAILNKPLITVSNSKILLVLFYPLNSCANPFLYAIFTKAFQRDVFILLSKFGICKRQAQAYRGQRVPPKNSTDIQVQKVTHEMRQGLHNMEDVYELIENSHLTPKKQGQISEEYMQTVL

A short description of experiment [17]: qHTS assay to identify small molecule agonists of the progesterone receptor (PR) signaling pathway - cell viability counter screen (AID 1346799; calls by dose curve; further: nearly all actives have a fitted effect of over 45% in size). Put shortly:
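Here, 3,000 PR-UAS-bla HEK293T cells per well were treated with compounds for 16 hr after a 6 hr preincubation at 37C and 5% CO2; cell viability is the CellTiter-Glo luminescence signal.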

Experiment [18] can be described thus: qHTS assay to identify small molecule agonists of the TGF-beta/Smad signaling pathway (AID 1346859; active means well fitted activation curve with a large enough effect in the signal ratio in the repeat runs, not every such curve was filed as active; the % refers to the signal ratio; further: series mostly up to about 77 µM). In short, it runs like this: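 Each well held 4,000 SBE-bla HEK 293T cells incubated overnight before compound addition; 5 hr later the cleavable FRET substrate went on for 2 hr at room temperature, and fluorescence was read at two emissions.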
The target in experiment [19] is Androgen receptor (Homo sapiens) (UniProt P10275). The experiment can be described thus: qHTS assay to identify small molecule agonists of the androgen receptor (AR) signaling pathway in the presence of an antagonist (AID 1259381; calls by dose curve; further: nearly all actives have a fitted effect of over 15% in size). Put shortly: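 Here, 15-concentration compound series were pin-transferred onto MDA-kb2 MMTV-luciferase cells already dosed with nilutamide (3.0uM final). After 16hr at 37C, ONE-Glo was added and luminescence read 30min later at room temperature.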
Sequence of Androgen receptor (Homo sapiens) (P10275 whole entry, looked up): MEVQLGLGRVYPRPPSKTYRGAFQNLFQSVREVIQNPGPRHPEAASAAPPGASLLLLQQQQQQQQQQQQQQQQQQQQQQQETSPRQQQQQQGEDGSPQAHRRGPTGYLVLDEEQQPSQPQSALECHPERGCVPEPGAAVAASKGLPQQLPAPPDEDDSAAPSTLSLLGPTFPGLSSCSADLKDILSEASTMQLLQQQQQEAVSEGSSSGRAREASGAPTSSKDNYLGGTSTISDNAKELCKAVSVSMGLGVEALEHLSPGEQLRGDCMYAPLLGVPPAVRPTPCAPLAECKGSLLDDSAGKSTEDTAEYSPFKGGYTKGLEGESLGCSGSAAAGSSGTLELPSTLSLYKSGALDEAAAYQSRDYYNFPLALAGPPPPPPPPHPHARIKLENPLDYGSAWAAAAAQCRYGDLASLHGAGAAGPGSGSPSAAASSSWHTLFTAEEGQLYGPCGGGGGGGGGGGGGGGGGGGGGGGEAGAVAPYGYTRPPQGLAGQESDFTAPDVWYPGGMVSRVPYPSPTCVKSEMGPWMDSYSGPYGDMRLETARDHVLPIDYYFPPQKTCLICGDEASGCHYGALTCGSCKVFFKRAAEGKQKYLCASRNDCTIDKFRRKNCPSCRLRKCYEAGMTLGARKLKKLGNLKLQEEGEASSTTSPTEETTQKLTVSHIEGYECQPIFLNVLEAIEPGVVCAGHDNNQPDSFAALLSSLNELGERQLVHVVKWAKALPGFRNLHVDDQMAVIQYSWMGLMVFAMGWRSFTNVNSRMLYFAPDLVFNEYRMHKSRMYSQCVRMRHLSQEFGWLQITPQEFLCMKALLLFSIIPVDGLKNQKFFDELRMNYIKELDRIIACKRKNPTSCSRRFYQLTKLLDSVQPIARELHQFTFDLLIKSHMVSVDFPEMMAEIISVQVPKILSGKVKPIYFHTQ

Sequence of Estrogen receptor beta (Homo sapiens) (Q92731 whole entry, looked up): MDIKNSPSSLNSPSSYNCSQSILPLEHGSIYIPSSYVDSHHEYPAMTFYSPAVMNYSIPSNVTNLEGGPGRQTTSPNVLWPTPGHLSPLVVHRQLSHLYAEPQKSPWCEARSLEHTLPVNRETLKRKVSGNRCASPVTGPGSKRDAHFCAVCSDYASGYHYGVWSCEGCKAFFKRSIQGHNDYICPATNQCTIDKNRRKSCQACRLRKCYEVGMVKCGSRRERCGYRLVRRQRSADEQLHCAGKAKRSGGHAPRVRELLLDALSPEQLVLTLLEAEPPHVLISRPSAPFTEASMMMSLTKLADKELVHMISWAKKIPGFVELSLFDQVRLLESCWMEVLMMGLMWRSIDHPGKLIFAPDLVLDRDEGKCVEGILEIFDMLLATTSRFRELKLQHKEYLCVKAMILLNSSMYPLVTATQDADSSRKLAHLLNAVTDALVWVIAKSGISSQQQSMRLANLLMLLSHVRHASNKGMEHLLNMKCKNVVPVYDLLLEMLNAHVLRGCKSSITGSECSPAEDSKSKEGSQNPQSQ
Sequence of Thyrotropin-releasing hormone receptor (Homo sapiens) (P34981 whole entry, looked up): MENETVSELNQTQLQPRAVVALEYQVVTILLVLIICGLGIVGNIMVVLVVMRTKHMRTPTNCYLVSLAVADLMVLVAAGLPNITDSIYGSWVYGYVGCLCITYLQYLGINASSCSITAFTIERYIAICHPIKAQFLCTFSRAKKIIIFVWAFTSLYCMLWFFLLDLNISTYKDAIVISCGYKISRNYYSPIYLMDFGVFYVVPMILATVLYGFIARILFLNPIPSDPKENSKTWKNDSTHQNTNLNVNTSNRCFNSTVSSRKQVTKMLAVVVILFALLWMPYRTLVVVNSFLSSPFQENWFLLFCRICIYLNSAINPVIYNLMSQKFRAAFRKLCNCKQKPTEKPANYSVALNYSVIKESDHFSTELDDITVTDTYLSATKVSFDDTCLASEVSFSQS
Sequence of Estrogen receptor (Homo sapiens) (P03372 whole entry, looked up): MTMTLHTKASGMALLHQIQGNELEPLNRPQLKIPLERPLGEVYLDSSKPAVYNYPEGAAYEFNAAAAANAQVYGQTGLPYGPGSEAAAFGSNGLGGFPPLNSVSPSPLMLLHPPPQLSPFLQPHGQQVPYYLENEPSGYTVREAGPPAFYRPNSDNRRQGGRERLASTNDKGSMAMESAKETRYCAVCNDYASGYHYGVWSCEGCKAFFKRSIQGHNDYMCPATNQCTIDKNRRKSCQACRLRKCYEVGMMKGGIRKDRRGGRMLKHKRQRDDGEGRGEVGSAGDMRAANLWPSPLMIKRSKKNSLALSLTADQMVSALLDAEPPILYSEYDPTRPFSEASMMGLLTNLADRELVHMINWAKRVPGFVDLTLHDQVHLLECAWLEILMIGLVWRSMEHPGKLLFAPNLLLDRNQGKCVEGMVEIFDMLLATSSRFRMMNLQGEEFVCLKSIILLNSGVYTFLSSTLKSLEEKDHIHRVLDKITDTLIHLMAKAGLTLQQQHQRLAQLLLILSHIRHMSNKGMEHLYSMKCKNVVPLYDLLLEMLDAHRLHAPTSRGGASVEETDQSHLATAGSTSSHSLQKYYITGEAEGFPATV

Turning to `O=C(O)CCCCCCCCCCCBr`, the Potency entry in experiment [1], in experiment [2], in [3], in experiment [4], in experiment [5] and in experiment [6] was “inactive” each time. Further, the Potency result in experiment [7], in [8], in experiment [9], in [10], in experiment [11] and in experiment [13] was “inactive” in each case. In addition, the molecule was classed as inactive in [12].
On to `CC1CC(C)C(=O)C1=O` (centres undefined), for which the Potency entry in experiment [1], in [2], in experiment [3], in experiment [14], in experiment [4] and in [16] was “inactive” each time. Also, the Potency result in experiment [6], in experiment [7], in experiment [8], in [9], in experiment [17] and in experiment [10] was “inactive” each time. The Potency entry in experiment [18] and in experiment [13] was “inactive” each time. For the same molecule, the result in experiment [15] and in experiment [12] was inactive.
`CC(=O)[C@H]1[C@H](C#N)C[C@H]2[C@@H]3CC=C4C[C@@H](O)CC[C@]4(C)[C@H]3CC[C@@]21C`: the Potency result in experiment [1], in [3], in [5], in experiment [6], in [7] and in [9] was “inactive” throughout. Further, the Potency entry in experiment [17], in experiment [10], in [11] and in experiment [13] was “inactive” in each case. Besides, the Potency in [14] is 29.5 µM (active). Also, the molecule was called inactive in [12].
In the case of `CCCC(=O)C(=O)O`, the Potency result in experiment [1], in experiment [3], in [14], in experiment [4], in [5] and in experiment [16] was “inactive” in each case. Also, the Potency result in experiment [6], in experiment [7], in experiment [9], in experiment [17], in experiment [10] and in experiment [18] was “inactive” each time. Besides, in experiment [13], the Potency entry was “inactive”. Besides, the molecule was called inactive in experiment [15] and in experiment [12].
As to `c1ccc2c(c1)CCc1ccccc1N2`, the Potency entry in [1], in experiment [2], in experiment [3], in [14], in experiment [4] and in experiment [16] was “inactive” throughout. Further, the Potency result in [6], in experiment [7], in [9], in experiment [17], in experiment [10] and in [11] was “inactive” throughout. Moreover, the Potency result in experiment [18] and in experiment [13] was “inactive” each time. Further, the outcome in experiment [15] and in experiment [12] was inactive.
Take `Cc1ccc2c(Br)cc(Br)c(O)c2n1`: the Potency entry in experiment [1], in experiment [3], in experiment [4], in experiment [10], in experiment [11] and in experiment [18] was “inactive” throughout. For the same molecule, in [13], the Potency entry was “inactive”. The Potency is 11.9 µM (active) in experiment [14] and 18.8 µM (active) in experiment [8]. The molecule was called inactive in experiment [15] and in [12].
For the molecule `CCCC(C(=O)OCCN(CC)CC)(c1ccccc1)c1ccccc1`, the Potency result in experiment [1], in [2], in experiment [5], in experiment [7], in experiment [9] and in [10] was “inactive” each time. Moreover, the Potency result in [11], in [18] and in experiment [13] was “inactive” in each case. Also, the Potency in [14] is 29.8 µM (active). The molecule was classed as inactive in experiment [15] and in experiment [12].
With `CCC(=O)C1CC(C(C)C)CC=C1C` (centres undefined), the Potency result in experiment [1], in experiment [3], in experiment [14], in experiment [19], in experiment [4] and in experiment [5] was “inactive” in each case. The Potency entry in experiment [6], in [7], in [8], in [9], in experiment [17] and in [10] was “inactive” throughout. Besides, the Potency entry in experiment [11] and in experiment [18] was “inactive” each time.
Take `CC(C)(C)C(=O)C(=O)O`: the Potency entry in experiment [1], in [3], in experiment [14], in [4], in [5] and in [6] was “inactive” each time. The Potency entry in [7], in experiment [8], in [9], in experiment [17], in experiment [10] and in [11] was “inactive” throughout. Also, the Potency entry in [18] and in experiment [13] was “inactive” each time. Also, in experiment [12], the molecule was called inactive.
